According to PubChem BioAssay (NCATS):
“And” between values parts separate entries of the source, which are not always exact repeats. Identical values can stand only once. Inconclusive results are not listed. The source made the active and inactive calls. Unless noted, calls come from the whole dose curve; as a rule, active = well fitted curve in the direction sought with a large enough effect; inconclusive = small, poorly fitted or top-dose-only effect, or another doubt; inactive = no such curve, though single readings can be large; an effect the other way counts as inactive or inconclusive.

Tests used:
[1] = target: Cellular tumor antigen p53 (Homo sapiens) (UniProt P04637); test: Primary qHTS for small molecule compounds that upregulate eGFP-tagged delta133p53alpha (in N-terminal) cells. (AID 2060322); settings: NCI-H358 eGFP-delta133p53alpha fluorescence, 24 h; activation: active compounds read high;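 note: series mostly up to about 56 µM; 0% = DMSO vehicle and 100% = reference activator; nearly all actives have a fitted effect of over 75% in size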
In short: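 NCI-H358 cells pre-induced 24 h with 10 ng/ml doxycycline to express N-terminal eGFP-delta133p53alpha, then dosed 24 h at 37C without doxycycline; fixed, Hoechst-stained, GFP intensity by laser scanning cytometry, normalized to DMSO (0%) and 57.5 uM 5-azacytidine (100%).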

[2] = target: Cellular tumor antigen p53 (Homo sapiens) (UniProt P04637); test: Primary qHTS for small molecule compounds that upregulate eGFP-tagged delta133p53alpha (in C-terminal) cells. (AID 2060324);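 note: 0% = DMSO wells and 100% = 57.5 µM 5-azacytidine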
In short: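 NCI-H358 cells with doxycycline-inducible D133p53a-eGFP (C-terminal tag), pre-induced 24 h with 100 ng/ml doxycycline, plated 800/well in doxycycline-free medium and treated 24 h at 37 °C with compound titrations. Cells were then fixed and Hoechst-stained, and GFP intensity was read by laser scanning cytometry.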

[3] = target: Aldehyde dehydrogenase, mitochondrial (Homo sapiens) (UniProt P05091); test: qHTS for Inhibitors of the Aldehyde Dehydrogenase Family (ALDH2) Validation screens (AID 2061302; active = well fitted inhibition curve with a large enough effect; title and protocol of this record describe different tests;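 note: plate controls were DMSO vehicle for no effect and maximal DPI positive control response for full effect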)
[4] = target: Retinaldehyde dehydrogenase 3 (Homo sapiens) (UniProt P47895); test: qHTS for Inhibitors of the Aldehyde Dehydrogenase Family (ALDH1A3) Validation screen (AID 2061312); note: % is set by controls: 0 for no effect and ±100 for the full control effect; nearly all actives have a fitted effect of over 45% in size
[5] = target: Retinaldehyde dehydrogenase 3 (Homo sapiens) (UniProt P47895); test: qHTS for Inhibitors of the Aldehyde Dehydrogenase Family (ALDH1A3) Primary screen (AID 2061315);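 note: plate controls were DMSO vehicle for no effect and reference inhibitor for full effect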

Sequence of Cellular tumor antigen p53 (Homo sapiens) (P04637 whole entry, looked up): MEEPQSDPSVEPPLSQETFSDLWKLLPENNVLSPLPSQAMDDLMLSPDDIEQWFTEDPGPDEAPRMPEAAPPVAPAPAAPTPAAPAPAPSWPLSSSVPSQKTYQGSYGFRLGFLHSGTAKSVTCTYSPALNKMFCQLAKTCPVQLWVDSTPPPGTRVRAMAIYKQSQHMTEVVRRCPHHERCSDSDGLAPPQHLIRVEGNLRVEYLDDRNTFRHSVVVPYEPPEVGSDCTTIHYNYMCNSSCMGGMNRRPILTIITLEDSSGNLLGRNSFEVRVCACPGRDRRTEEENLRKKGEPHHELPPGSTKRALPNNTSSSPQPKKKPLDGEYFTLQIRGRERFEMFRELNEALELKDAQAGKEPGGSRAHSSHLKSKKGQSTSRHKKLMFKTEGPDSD

CN1CC(=O)N/C1=N/C(=O)Nc1cccc(Cl)c1
inactive: activation [1] 5.86% | Potency [2] | Potency [3] | Potency [4]

C#CCn1c(=O)c2c(ncn2C)n(C)c1=O
inactive: activation [1] -14.7% | Potency [2] | Potency [3] | Potency [4]

O=P(O)(O)C(Cl)(Cl)P(=O)(O)O
inactive: activation [1] -11.2% | Potency [2] | Potency [3] | Potency [4]

Nc1ccc(-c2nc3ccc(-c4nc5ccc(N)cc5[nH]4)cc3[nH]2)cc1
inactive: activation [1] -9.36% | Potency [2] | Potency [3] | Potency [4]

COc1ccccc1N1CCN(CCCNc2c(C)c(=O)n(C)c(=O)n2C)CC1
inactive: activation [1] -0.789% | Potency [2] | Potency [3] | Potency [4]

CC(CCc1ccccc1)NCC(O)c1ccc(O)c(C(N)=O)c1 (stereo not given)
inactive: activation [1] 11.5% and 18% | Potency [2] | Potency [3] | Potency [4] | Potency [5]

Cc1cccc(C)c1OCC(C)N (stereo not given)
inactive: activation [1] 8.37% and -22.7% | Potency [2] | Potency [3] | Potency [4]

CCn1ccnc1CC1COc2ccccc2O1 (stereo not given)
inactive: activation [1] -21.8% and 27.7% | Potency [2] | Potency [3] | Potency [4]

C[C@@H](O)[C@H]1C(=O)N2C(C(=O)O)=C(SCCN=CN)C[C@H]12
inactive: activation [1] -25.9% and 4.11% | Potency [2] | Potency [3] | Potency [4]

CC(C)C[C@H](NC(=O)C1OC1C(=O)O)C(=O)NCCCCN=C(N)N (stereo not given in full)
inactive: activation [1] -1.96% | Potency [2] | Potency [3] | Potency [4]

CCNC(=O)N1CCN(CCCC(c2ccc(F)cc2)c2ccc(F)cc2)CC1
inactive: activation [1] -22% and -43.5% | Potency [2] | Potency [3] | Potency [4]
